Results: PubChem BioAssay (NCI)
The panel holds about 83,000 compounds, 20% with a hit somewhere; the sample as a whole holds those more often.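 Testing used 96-well plates and a 48-hour single-concentration exposure. Example: -40 means 40% of the starting cells died.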 A number with no mark means an inactive call. The source made the active and inactive calls. Rule for the calls: active = growth percent below 10; inactive = the rest.

Experiments:
Assay in all cases: NCI-60 one-dose screen, 48 h (100 = growth as untreated, 0 = no growth, -100 = all killed)
Conditions in all cases: 10 µM unless noted
NCI-H23 lung = test system: NCI-H23 lung
NCI-H226 lung = test system: NCI-H226 lung
NCI-H322M lung = test system: NCI-H322M lung
HOP-62 NSCLC = test system: HOP-62 NSCLC
NCI-H460 lung = test system: NCI-H460 lung
HOP-92 NSCLC = test system: HOP-92 NSCLC
786-0 renal = test system: 786-0 renal
COLO 205 colon = test system: COLO 205 colon
DU-145 prostate = test system: DU-145 prostate
K-562 leukemia = test system: K-562 leukemia
MALME-3M melanoma = test system: MALME-3M melanoma
RXF 393 renal = test system: RXF 393 renal
SF-268 CNS = test system: SF-268 CNS
SF-295 CNS = test system: SF-295 CNS
SF-539 CNS = test system: SF-539 CNS
UACC-257 melanoma = test system: UACC-257 melanoma
M14 melanoma = test system: M14 melanoma
NCI-H522 lung = test system: NCI-H522 lung
A549/ATCC NSCLC = test system: A549/ATCC NSCLC
MDA-MB-231 breast = test system: MDA-MB-231 breast

Structure (SMILES)	growth (NCI-H23 lung)	growth (NCI-H226 lung) [%]	growth (NCI-H322M lung)	growth (HOP-62 NSCLC)	growth (NCI-H460 lung)	growth (HOP-92 NSCLC)	growth (786-0 renal)	growth (COLO 205 colon)	growth (DU-145 prostate) [%]	growth (K-562 leukemia)	growth (MALME-3M melanoma)	growth (RXF 393 renal)	growth (SF-268 CNS) [%]	growth (SF-295 CNS)	growth (SF-539 CNS)	growth (UACC-257 melanoma)	growth (M14 melanoma)	growth (NCI-H522 lung)	growth (A549/ATCC NSCLC)	growth (MDA-MB-231 breast)
O=[N+]([O-])C=C(c1ccccc1)c1ccccc1	81.9%	88.6	88%	73.7%	88.4%	63.9%	89.2%	114%	87.7	29.4%	80.2%	78.5%	85.7	89.3%	88.2%	84%	79.4%			
C/C(=N/NC(N)=S)c1ccc(C)cc1	95.4%	83.5	106%	87.8%	100%		101%	99.1%	100	58%	102%	97.4%	98.7	93.3%	100%	89.2%		94.5%	87.6%	97.4%
c1ccc(C2NCCNC2c2ccccc2)cc1 (stereo not given)	103%	99.5	100%	98.7%	109%	93.6%	107%	103%	104	105%	111%	120%	101	104%	98.7%	99.6%	102%		98.1%	98.4%
O=C1/C(=C/c2ccccc2)CCC/C1=C\c1ccccc1	88%	96	94.9%	109%	103%		87.7%	127%	90	62%	89.5%	98%	86.9	91.8%	111%	84.5%		78.7%	98.8%	98.9%
O=C1C=CC(=O)c2c(O)c(CO)c(CO)c(O)c21	89.2%	110	119%	109%	102%		93.7%	12%	54.9	91.7%	9.33% (active)	98%	111	95%	104%	94.4%	14%	56.6%	99.5%	89.6%
CCOc1ccc(Nc2nc3c(s2)C(=O)c2ccccc2C3=O)cc1	41.9%	87	105%	113%	94.4%	85.1%	108%	100%		37.2%	52.9%	105%	73	102%	108%	94.7%	85.9%	51.5%		33.9%
CCCCCCN(CCCCCC)CCCNc1nccc2ccccc12	12%	42.9	28.7%	64.3%	3.2% (active)	-14.6% (active)	5.89% (active)	-66% (active)	26.5	0.764% (active)	-58.6% (active)	29.5%	33.2	-50.8% (active)	-23.2% (active)	41.7%	-41.3% (active)		14.3%	1.89% (active)
CCN(CC)c1ccc(/C=C\C(=O)c2ccc(NC(C)=O)cc2)cc1	75.2%	99.6	111%	56.2%	82.2%	70.9%		49.4%	60.1		117%	79.4%	83.6	35.6%	67.3%	78.3%			56.8%	65.7%
O=C(Cc1nc2cc(Cl)c(Cl)cc2nc1CC(=O)c1cccnc1)c1cccnc1	88.1%	77.2	78.4%	86.3%	82.6%	78%	58.7%	89.8%	93.5	49.6%	65.5%	87.9%	82.2	94.1%	78.7%	95.7%	76.5%		93.5%	
Cc1cc(I)nc2ccccc12	95.1%	104	102%	105%	106%	93.5%	105%	106%	120	108%	114%	122%	105	101%	100%	119%	111%		111%	99.7%
CCC(=O)c1cc([N+](=O)[O-])c(Br)s1	93.4%	99.1	101%	101%	108%	89.1%	109%	11.5%	105	44.5%	90.5%	91%	96.6	103%	88.5%	96.5%	71.6%			103%
C(=N\Nc1ccc2ccccc2n1)/c1ccccn1	32.4%	10.9	-5.75% (active)	6.17% (active)	3.31% (active)	42.2%	22.1%	20%	22.7	15.4%	-23.6% (active)	16.7%	16.7	14.7%	-14.2% (active)	-3.38% (active)	-8.17% (active)		8.26% (active)	30.5%
CCCCCC[C@@H](O)C/C=C\CCCCCCCC(=O)OCCOC	101%	101	104%	88.9%	107%	79.2%		115%	116	137%		110%	106	131%	106%	100%			94.3%	90%
CC1=CC(=NC(=O)CBr)C=C/C1=N\S(=O)(=O)c1ccccc1	80.2%	68.3	107%	75.1%	98.4%	52.9%	53.6%	59.5%	76.8		21.9%	82.4%	64.8		91.6%		72.8%	-80.4% (active)		67.5%
N=C(N)Sc1cccc[n+]1[O-]	55.6%	78.7	68.9%	79%	21.8%	104%	76.7%	39.8%	35.5	33.2%	22.2%	22.2%	62.6	68.7%		58%	18.4%		54.5%	59.6%
NC(=S)N/N=C/c1ncccc1O	-6.55% (active)	39	40.2%	17.8%	8.78% (active)	2.7% (active)	-17.1% (active)	11.2%	12.7	24%	54%	9.63% (active)	14.9	21.5%	-7.14% (active)	18.9%			28%	34.8%
Oc1ccc(Nc2ccc3ccccc3c2)cc1	69%	89.2	33.9%	57.4%	59.4%	55.9%	46.7%	96.1%	51.2	26.5%	92.9%	78.3%	50.4	67.7%	36.6%	73.7%	53.3%		55.3%	36%
